Results: ChEMBL document CHEMBL1201862, “PubChem BioAssay data set” (2004)
In all, about 57,000 sequences went through this assay and about 2,300 (4%) were called active. Rule as the data show it: active = GI50 up to about 1.1 µM and inactive = higher. The list is a sample of the results. Results with a measured potency or affinity are listed apart.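 1) Cells in 96-well plates. 2) Compound, 48 h, 5 concentrations. 3) Linear interpolation between surrounding doses. 4) Unreached endpoint = highest concentration. GI50 = concentration required for 50% inhibition of growth.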

Test system: SK-MEL-28
Test: NCI tumour cell line growth inhibition, 48 h

Row | Substance | GI50 [µM]
1 | [Bis(aminomethyl)diethylsilane]tetrachloroplatinum(IV), CHEMBL2146203 | 1.72
2 | CISPLATIN, CHEMBL11359 | 4.43
3 | [Bis(aminomethyl)tetramethylenesilane]dichloropaltinum(II), CHEMBL2146205 | 20.3
4 | [Bis(aminomethyl)pentamethylenesilane]dichloropaltinum(II), CHEMBL2146202 | 3.85
5 | [Bis(aminomethyl)ethylmethylsilane]tetrachloroplatinum(IV), CHEMBL2146192 | 2.76
6 | [Bis(aminomethyl)pentamethylenesilane]tetrachloropaltinum(IV), CHEMBL2146204 | 1.23
7 | cis-Bis[[(trimethylsilyl)methyl]amino]tetrachloroplatinum(IV), CHEMBL2146191 | 2.86
8 | [Bis(aminomethyl)dimethylsilane]tetrachloroplatinum(IV), CHEMBL2146190 | 10.2
9 | [Bis(aminomethyl)tetramethylenesilane]tetrachloropaltinum(IV), CHEMBL2146189 | 2.85
10 | mu-(1,7-nanodiamine-N,N')bis-(cis-aminedichloroplatimum (II)), CHEMBL2146215 | 10.2
11 | [Bis(aminomethyl)dimethylsilane]dichloroplatinum (II), CHEMBL2146201 | 21.6
